Reference: PubChem BioAssay (NCI)
The panel holds about 83,000 compounds, 20% with a hit somewhere; the sample as a whole holds those more often.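 A percent growth of 40 corresponds to 60% growth inhibition; 0 means no net growth; -100 means all cells died. Active threshold: below 10.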 Unmarked numbers belong to inactive results. Calls of active or inactive are those of the source.

test system: OVCAR-8 ovarian; test: NCI-60 one-dose screen, 48 h (100 = growth as untreated, 0 = no growth, -100 = all killed); conditions: 10 µM unless noted
Method: Growth inhibition of the OVCAR-8 human tumor cell line is measured as a screen for anti-cancer activity. Cells are grown in 96 well plates and exposed to the test compound for 48 hours. Compounds are tested at a single concentration, which is 10^-5 M for most compounds. The reported endpoint is percent growth (GI% or GIPRCNT), where numbers from 0 - 100% represent growth inhibition, and numbers from -100% - 0 represent cell death. For example, a value of 40 represents 60% growth inhibition. A value of 0 means no net growth occurred over the course of the experiment. A value of -40 indicates 40% of cells at the beginning of the experiment died by the end of the experiment. A value of -100 means all cells are dead at the end of the experiment.
NCI-60 Human Tumor Cell Lines Screen was performed using the standard one-dose NCI protocol, which is described in more detail at https://dtp.cancer.gov/discovery_development/nci-60/default.htm.
Compounds with GIPRCNT values below 10 were considered active. Activity score was based on GIPRCNT using the following formula: […]
Score is 0 for GIPRCNT values of 100 or above, 50 for GIPRCNT values of 0, and 100 for GIPRCNT values of -100.

| SMILES | growth |
| --- | --- |
| COC(=O)c1c2c(n3ccccc13)C(=O)c1ccccc1C2=O | 45% |
| CCOc1ccc(-n2nc(C(=O)NCc3ccccc3OC)nc2-c2cc(OC)c(OC)c(OC)c2)cc1 | 43.7% |
| CCNC(=O)Oc1ccc(/C(=C(/C)Cc2ccc(OC)cc2)c2ccc(OCCN3CCCCC3)cc2)cc1 | 81.8% |
| C=C1CC[C@@H]2[C@](C)(COC(C)=O)[C@H](OC(C)=O)CC[C@@]2(C)[C@@H]1CC(Nc1ccc(S(=O)(=O)NC(C)=O)cc1)C1=CCOC1=O (stereo not given in full) | -18.2% (active) |
| O=S(=O)(Oc1ccc(Br)cc1)c1ccc(Cl)cc1 | 106% |
| Cn1cc(-c2ccc(-c3cn(C)c4ccc(Cl)cc34)[nH]2)c2cc(Cl)ccc21 | -5.8% (active) |
| COc1ccc(/C=C/c2ccc3ccccc3n2)c(OC)c1 | 92.5% |
| Cc1nc2c(c(=O)[nH]1)C(c1ccccc1)c1ccc3ccccc3c1O2 (stereo not given) | 34.5% |
| CC(=O)c1sc2sc(C(C)=O)c(C)c2c1C | 84% |
| CSC1=Nc2c(c(C)c(-c3ccccc3)n2CCCC(=O)O)C2=NC(=O)C[C@H](C)N12 | 110% |
| O=C1c2ccccc2C(=O)c2c1cc1c(c2[N+](=O)[O-])OCO1 | 14.4% |
| C=C1C(=O)O[C@H]2[C@H]1CC/C(COC(=O)c1cc3cc(Cl)ccc3[nH]1)=C\CC[C@@]1(C)O[C@@H]21 | -72.9% (active) |
| CN(C)CCN1C(=O)c2cccc3c(/C=C/CN4C(=O)c5cccc6cccc(c56)C4=O)ccc(c23)C1=O | -43.5% (active) |
| CCN(CC)CCCN1C(=O)c2c(c(C)c3c(oc4ccc(OC)cc43)c2C)C1=O | 93.3% |
| N#Cc1c(-c2ccccc2)nc(SCC(O)CN2CCOCC2)nc1N1CCOCC1 (stereo not given) | 33.4% |
| CCCC(CC)(C(=O)Nc1ccc2nc(C)cc(N)c2c1)C(=O)Nc1ccc2nc(C)cc(N)c2c1 | 103% |
| COc1cc(OC)c(/C=C/C(=O)c2c(O)cc(OC)c(C3CCN(C)CC3)c2OC)c(OC)c1 | 1.17% (active) |
| COc1cccc(C(=O)NNc2nc(Cl)nc(Cl)n2)c1 | 95.4% |
| Cc1ccc(S(=O)(=O)Oc2ccc3sc4cccc(NCCN(C)C)c4c(=O)c3c2)cc1 | -67.3% (active) |
| CCOC(=O)c1nn(CC(O)c2ccccc2)c(NC(=O)Nc2cccc(F)c2)c1C (stereo not given) | 91.4% |

| SMILES | growth |
| --- | --- |
| C=CCn1c(SCC(=O)Nc2ccc(/C(C)=N/O)cc2)nnc1-c1cc(-c2ccc(S(N)(=O)=O)cc2)nc2ccccc12 | 54.7% |
| COc1cccc(Nc2ncnc3cc(NC(=O)CCl)ccc23)c1 | -36.6% (active) |
| N#Cc1cccc(C2C3=C(COC3=O)N(CCO)c3cc4c(cc32)CCC4)c1 (stereo not given) | 5.25% (active) |
| C=CC(=O)Nc1ccc(Oc2nccc(Nc3nnc(-c4ccc(C)cc4)s3)n2)cc1 | 81.4% |
| CO[C@H](C(=O)[C@@H](O)[C@@H](C)O)[C@@H]1Cc2cc3cc(O[C@H]4C[C@@H](O[C@H]5C[C@@H](O)[C@H](O)C(C)O5)[C@H](O)C(C)(O)O4)cc(O)c3c(O)c2C(=O)[C@H]1O[C@H]1C[C@@H](O[C@H]2C[C@@H](O[C@H]3C[C@@H](OC)[C@H](O)C(C)O3)[C@@H](O)C(C)O2)[C@H](O)C(C)O1 (stereo not given in full) | 24.3% |
| Oc1c(CN2CCC(N3CCCCC3)CC2)cc(Cc2cc(CN3CCC(N4CCCCC4)CC3)c(O)c3ncccc23)c2cccnc12 | 30.1% |
| CC1=C(C(=O)Nc2ccccc2)C(c2ccc3c(c2)OCO3)NC(=S)N1 (stereo not given) | 104% |
| C#CCO[C@H]1CC(CC#C)(CC#C)C(=O)[C@@H]2[C@H]1[C@H]1C[C@@H]3[C@@]4(C)CCC[C@@](C)(C(=O)OC)[C@@H]4CC[C@@]23C=C1C(C)C | 58.4% |
| CO[C@H]1CC(=O)n2c3ccccc3c3c4c(c5c6ccccc6n1c5c32)C(=O)NC4=O | 37.1% |
| COc1ccc2c(c1)CCc1[nH]nc(-c3cc(OC)c(OC)c(OC)c3)c1-2 | 7.98% (active) |
| C=Cc1cnc(Nc2ccc(OC)cc2)nc1NCCCNC(=O)C1CCC1 | 49.2% |
| Cc1n[nH]c2ccc(Br)cc2c1=O | 110% |
| COc1ccc(C(=O)c2cc3c(N)c(C(=O)Nc4ccccc4)sc3nc2C)cc1 | 25.5% |
| O=C(CSc1nnc(-c2cc(-c3ccccc3)nc3ccccc23)n1-c1ccccc1)Nc1ccc(C(=O)/C=C/c2ccc(Cl)cc2)cc1 | 93.1% |
| O=C(O)/C=C/C(=O)Nc1cccc(Cn2nnc3cc(Cl)c(Cl)cc32)c1 | 99.6% |
| CC1(C)OB(O)c2cc(-c3nc4ccc5[nH]ncc5c4c4c3CCCC4)ccc21 | 46.3% |
| CC1(C)N=C(N)N=C(N)N1c1cccc(CCc2ccccc2)c1 | 52.6% |
| COc1ccc(C2=CC(c3cc(OC)c(OC)c(OC)c3)n3ncnc3N2)cc1 (stereo not given) | 5.91% (active) |
| COc1ccc(/C=C/C(=O)c2cc3c(N)c(C(=O)Nc4cccc(Cl)c4C)sc3nc2C)cc1 | -8.6% (active) |
| CC1(C)NCCC[C@]2(C)[C@H]3CC[C@H]4[C@H]5[C@H](C(=O)/C=C/c6cccnc6)CCC[C@]5(CO)CC[C@@]4(C)[C@]3(C)CC[C@@H]12 | 55.5% |
